In PubChem BioAssay (EPA / NIEHS):
“And” between values parts separate entries of the source, which are not always exact repeats. Equal values may be shown once. Some compounds were tested as several samples or in several runs, with calls that do not always agree. The source made the active and inactive calls. How the source made its calls: active means hit-call score of the fitted dose curve at least 0.9, where 1 is the maximum; inactive means score below 0.9.

Read-out: Vascular cell adhesion molecule 1 (VCAM1), VCAM1 (gene 7412)
Assay: BSK_BF4T_VCAM1: BioMAP Diversity Plus: BF4T Assay for Vascular cell adhesion molecule 1 (VCAM1) Biomarker Activity (AID 2284249)
Conditions: primary human bronchial epithelial cells with fibroblasts
Experimental: BSK_BF4T is a cell-based, multiplexed-readout assay that uses bronchial epithelial cells and dermal fibroblasts, a human vascular primary cell, with measurements taken at 24 hours after chemical dosing in a microplate: 96-well plate.BSK_BF4T_VCAM1 is an assay component measured in the BSK_BF4T assay. It measures VCAM-1 antibody related to regulation of gene expression using ELISA technology.Data from the assay component BSK_BF4T_VCAM1 was analyzed at the endpoint, BSK_BF4T_VCAM1, in the positive analysis fitting direction relative to DMSO as the negative control and baseline of activity. Using a type of binding reporter, gain or loss-of-signal activity can be used to understand protein changes. To generalize the intended target to other relatable targets, this assay endpoint is annotated to the 'cell adhesion molecules' intended target family, where the subfamily is 'Immunoglobulin CAM'.
The levels of cell surface (or secreted, indicated by the prefix "s") biomarker endpoints were measured by ELISA. Overt cytotoxicity to cells in confluent adherent cultures (all systems other than the BT system) was assessed by measuring total protein levels using sulforhodamine B (SRB) staining in parallel cultures at the time of biomarker measurements, indicated as SRB endpoints. For proliferation assays for adherent cell types, individual cell types are cultured at sub-confluence and relative cell numbers quantified by SRB staining at time points optimized for each system (48 h: 3C and CASM3C systems; 72 h: BT and HDF3CGF systems; 96 h: SAg system). SRB was performed by staining cells with 0.1% SRB after fixation with 10% TCA and reading wells at 560 nm.Viability and proliferation of PBMC (T cells) was quantified by Alamar Blue reduction for the SAg and BT systems. For PBMC viability (referred to as PBMC Cytotoxicity within the assay endpoint names), cells were plated (75,000/well in a 96-well plate) and then chemical samples added for 1 h before addition of activators, SEB and TSST-1 (20 ng/mL final concentration each). Cells were incubated for 90 h. Then, Alamar Blue (20 uL/well) (Invitrogen, Cat DAL1100) was added for 6 h, and the plates were read with a fluorescence microplate reader at 546/580 nm (excitation/emission). For PBMC proliferation, cells were plated and activated as above but incubated for only 16 h prior to addition of Alamar Blue. Plates were read after 6 h.

Structure (SMILES) | AC50 | outcome
O=C(Cl)C(F)(F)C(F)(F)C(F)(F)C(F)(F)C(F)(F)C(F)(F)C(F)(F)C(F)(F)F | 38.9 µM (active) and 47.4 µM (active) and 45.5 µM (active) | 
FC(F)(I)C(F)(F)C(F)(F)C(F)(F)I | 41.5 µM (active) and 47 µM (active) and 30 µM (active) | 
FC(F)(F)C(F)(F)C(F)(F)C(F)(F)CCI |  | inactive
O=C(O)C(F)(F)C(F)(F)C(F)(F)C(F)(F)C(F)(F)C(F)(F)C(F)(F)C(F)(F)Cl | 7.26 µM (active) | inactive
FC(F)(F)C(F)(F)C(F)(F)N(C(F)(F)C(F)(F)C(F)(F)F)C(F)(F)C(F)(F)C(F)(F)F |  | inactive
N=C(N)C(F)(F)C(F)(F)C(F)(F)C(F)(F)C(F)(F)C(F)(F)C(F)(F)F |  | inactive
O=C(O)C=C(C(F)(F)F)C(F)(F)F |  | inactive
FC(F)(F)C(F)(F)C(F)(F)C(F)(F)C(F)(F)C(F)(F)C(F)(F)I |  | inactive
COC(=O)CCC(F)(F)C(F)(F)C(F)(F)C(F)(F)F |  | inactive
C=C(C)C(=O)OCC(F)(F)C(F)(F)C(F)(F)C(F)(F)C(F)(F)C(F)(F)C(F)(F)F |  | inactive
O=S(=O)(O)C(F)(F)C(F)(F)C(F)(F)C(F)(F)C(F)(F)C(F)(F)C(F)(F)F |  | inactive
CCCCCCCCC(F)(F)C(F)(F)C(F)(F)C(F)(F)C(F)(F)C(F)(F)F |  | inactive
O=C(O)C(F)(F)C(F)(F)C(F)(F)C(F)(F)C(F)(F)C(F)(F)C(F)(F)C(F)(F)C(F)(F)C(F)F | 7.76 µM (active) | inactive
OCC(F)(F)C(F)(F)C(F)(F)C(F)(F)C(F)(F)C(F)(F)F |  | inactive
O=C(CC(=O)C(F)(F)C(F)(F)F)C(F)(F)F |  | inactive
O=C(O)C(F)(OC(F)(F)C(F)(OC(F)(F)C(F)(F)C(F)(F)F)C(F)(F)F)C(F)(F)F (stereo not given) |  | inactive
C=CC(F)(F)C(F)(F)C(F)(F)C(F)(F)C(F)(F)C(F)(F)C(F)(F)C(F)(F)F |  | inactive
O=S(=O)(OCC(F)F)C(F)(F)F |  | inactive
O=C(O)C(F)(F)C(F)(F)F |  | inactive

Structure (SMILES) | AC50 | outcome
FC(F)(F)C(F)(F)C(F)(F)C(F)(F)C(F)(F)C(F)(F)CCS |  | inactive
FC(F)(F)C(F)(F)C(F)(F)C(F)(F)C(F)(F)C(F)(F)C(F)(F)C(F)(F)F |  | inactive
OCC(F)(F)C(F)(F)C(F)(F)C(F)F |  | inactive
FC(F)(F)C(F)(F)C(F)(F)C(F)(F)C(F)(F)C(F)(F)C(F)(F)C(F)(F)CCS |  | inactive
C=CC(=O)OCC(F)(F)C(F)(F)C(F)(F)C(F)(F)C(F)(F)C(F)(F)C(F)(F)F |  | inactive
C=CC(=O)OCC(F)(F)C(F)(F)C(F)(F)C(F)(F)COC(=O)C=C | 7.96 µM (active) and 10.9 µM (active) | 
O=C(O)C(F)(F)C(F)(F)C(F)(F)C(F)(F)C(F)(F)C(F)(F)C(F)(F)C(F)(F)C(F)(F)C(F)(F)C(F)(F)C(F)(F)C(F)(F)F |  | inactive
CC(C)(C)C(=O)CC(=O)C(F)(F)C(F)(F)C(F)(F)F |  | inactive
NC(=O)C(F)(F)C(F)(F)C(F)(F)C(F)(F)F |  | inactive
OCCCC(F)(F)C(F)(F)C(F)(F)F |  | inactive
O=C(O)C(F)(OC(F)(F)C(F)(OC(F)(F)C(F)(OC(F)(F)C(F)(F)C(F)(F)F)C(F)(F)F)C(F)(F)F)C(F)(F)F (stereo not given) |  | inactive
FC1CC(F)(F)C(F)(F)C1(F)F (stereo not given) |  | inactive
O=C(O)C(F)(F)C(F)(F)C(F)(F)F |  | inactive
OCC(F)(F)C(F)(F)C(F)(F)F |  | inactive
C=CC(F)(F)C(F)(F)C(F)(F)C(F)(F)C(F)(F)C(F)(F)C(F)(F)C(F)(F)C=C |  | inactive
C=C(C)C(=O)OCC(F)(F)C(F)(F)C(F)(F)F |  | inactive
O=C(O)C(F)(F)C(F)(F)C(F)F |  | inactive
O=C(O)C(F)(F)C(F)(F)C(F)(F)C(F)(F)C(F)(F)C(F)(F)C(F)(F)C(F)(F)C(F)(F)C(F)(F)C(F)(F)C(F)(F)F |  | inactive
O=C(O)C(F)(F)C(F)(F)OC(F)(F)F |  | inactive
